PP1 inh = counter-screen for PP5 inhibitors: inhibitors of human PP1-alpha. P62136. hit rate 0.9% among 320,000. inhibition, % at 6.7 µM. purified PP1alpha, OMFP fluorescence. AID 2235;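 active means inhibition above the mean inhibition of all tested compounds plus 3 SD, computed separately for each screening campaign, cut at about 15% in these data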
Target sequence (P62136 whole entry, looked up): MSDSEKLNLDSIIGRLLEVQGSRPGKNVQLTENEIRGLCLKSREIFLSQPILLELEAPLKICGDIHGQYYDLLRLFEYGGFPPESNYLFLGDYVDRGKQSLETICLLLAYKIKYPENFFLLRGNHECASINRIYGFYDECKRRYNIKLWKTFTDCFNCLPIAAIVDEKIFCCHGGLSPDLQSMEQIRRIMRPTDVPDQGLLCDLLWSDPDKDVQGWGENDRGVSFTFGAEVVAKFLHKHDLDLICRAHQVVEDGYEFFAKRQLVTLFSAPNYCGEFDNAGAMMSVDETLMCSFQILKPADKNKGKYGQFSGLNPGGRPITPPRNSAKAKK
SKKanGAS inh = inhibitors of SKKanGAS S. pyogenes growth in kanamycin (SK-promoter or general growth effect); BacTiter-Glo, 6 h; hit rate 1.3% among 300,000; AID 1662; inhibition, % at 7.5 µM;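 active means mean replicate score, as percent of positive control median, at least 50; inconclusive means mean below 50 but one replicate at or above 50; inactive means mean and every replicate below 50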;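 further: strain carries kanamycin resistance gene driven by streptokinase promoter and grows in 40 µg/ml kanamycin; loss of luminescence reflects streptokinase promoter inhibition or plain growth inhibition; 0% = median of DMSO wells and 100% = positive control at its reference dose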
PP5 primary = PP5 (human) phosphatase inhibition; hit rate 0.18% among 320,000; inhibition, % at 6.7 µM; P53041; purified PP5c, OMFP substrate fluorescence;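 active means inhibition above the campaign's mean inhibition across all tested compounds plus 3 SD, cut at about 9.5% in these data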;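 further: 0% = DMSO only and 100% = 100 µM cantharidin control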
Beta cell apopt = blocks beta cell apoptosis; hit rate 0.8% among 300,000; INS-1E cytokine-induced death, ATP luminescence, 48 h; percent of positive-control rescue, neutral wells zero; AID 435005; protection from apoptosis, % (no concentration beside the values);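 active means Every replicate reaches about 75%, or at least half do and their mean reaches it too, limit read from the data; inconclusive means At least half of replicates reach the limit but their mean does not; inactive means Under half of replicates reach the limit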;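 further: 0% = cytokine-treated negative control wells and 100% = positive control rescue; higher means more ATP so stronger rescue from cytokine killing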
CSC inhib = blocks cancer stem cells | cancer stem cell-like cells viability, luminescence | inhibition, % at 7.5 µM | hit rate 1.1% among 300,000; in the data active means inhibition above about 75%; inconclusive means no clear call, values can overlap the other calls; tested in HMLE shEcad cells
PP5 conf = confirmation of human PP5 phosphatase inhibitors | shares compounds with PP5 primary | Purified PP5, fluorogenic phosphatase substrate, fluorescence | inhibition, % at 6.7 µM | hit rate 22% among 460 | AID 2331; in the data active means inhibition above about 9.5%
PP1 counter 3x = inhibits human PP1 phosphatase in PP5 counter-screen | inhibition, % at 6.7 µM | PP1 enzyme, fluorescent phosphatase substrate | shares compounds with PP5 primary | hit rate 4% among 460; in the data active means inhibition above about 16%
The depositor's hits bear a star; ? = inconclusive; / = no result given. Hits are enriched below; roughly 3.1% of the tested compounds scored in any of these assays.

SMILES	PP1 inh	SKKanGAS inh	PP5 primary	Beta cell apopt	CSC inhib	others
CSc1ccccc1C(=O)Nc1nc2ccccc2[nH]1	0	-5	0	6	1
CCOc1c(Cl)cc(/C=C/C(=O)N(CC)CC(=O)Nc2ccc(NC(C)=O)cc2)cc1OC	-2	39	1	10	/
CC(C)Nc1nc(NC(C)C)nc(C(N)=O)n1	0	1	11*	-12	-4	PP5 conf=-7;PP1 counter 3x=-6
C=C(C)C1CC=C(C)/C(=N/NC(=O)CNc2ccc(OCC)cc2)C1 (stereo not given)	7	7	9.6*	17	0	PP5 conf=0;PP1 counter 3x=6
O=C(NNC(=O)C12CC3CC(CC(O)(C3)C1)C2)c1csc(N2CCOCC2)n1	0	8	0	-5	-11
NC(=O)CC(NC(=O)c1cccc(Br)c1)c1ccc(NC2CCCCCCC2)c([N+](=O)[O-])c1 (stereo not given)	9	40	2	-1	10
C[C@@H](C(=O)Nc1nc(-c2ccccn2)cs1)N1C(=O)C2CCCCC2C1=O (stereo not given in full)	8	43	1	-10	5
COc1ccc(C(=O)Nc2ccc(OCC(F)(F)C(F)F)c(C(F)(F)F)c2)cc1OC	11	13	12*	11	92*	PP5 conf=11*;PP1 counter 3x=8
O=C(Nc1cccc(S(=O)(=O)N2CCCCC2)c1)c1ccc([N+](=O)[O-])o1	0	42	0	-11	78*
Cc1c(NC(=S)N/N=C/c2cc([N+](=O)[O-])ccc2O)c(=O)n(-c2ccccc2)n1C	3	7	12*	21	4	PP5 conf=-7;PP1 counter 3x=-3
Fc1ccc(CSc2ccc3nnc(-c4ccccn4)n3n2)cc1	13	1	-1	3	29
CC1CC(C)CN(C(=O)c2cc3ccccc3o2)C1 (stereo not given)	-4	-11	6	8	4
Cc1cccnc1NC(=O)c1ccc(S(=O)(=O)N2CCC(C)CC2)cc1	16*	-2	0	3	-5
Cc1ccc([N+](=O)[O-])cc1-c1ccc(/C=N/NC(=O)CN2CCOCC2)o1	-1	0	12*	-8	-4	PP5 conf=-4;PP1 counter 3x=-7
O=S(=O)(c1cccc(C(F)(F)F)c1)N1CCCC1c1cccnc1 (stereo not given)	-1	-2	0	-2	-10
CN1CCC(Oc2ccc(Sc3ccccc3)cc2)CC1	2	-1	3	-1	?
Cc1cc(C(=O)N/N=C/c2cc(Br)ccc2OC(=O)c2ccccc2)n[nH]1	14	/	1	100*	61
COC(=O)CCC(=O)OC1(C)C(=O)C=C2C=C(C3CC3)N(CC3CC3)C=C2C1=O (stereo not given)	0	4	12*	-10	-2	PP5 conf=37*;PP1 counter 3x=14
Cc1ccc(-c2cc(C(=O)NCc3cccs3)no2)cc1	-4	-8	9.9*	0	-13	PP5 conf=-3;PP1 counter 3x=-4
CCCOc1cc2c(C#N)c(N3CCCC3)nc(N)c2c(N)n1	4	14	11*	3	-13	PP5 conf=38*;PP1 counter 3x=3
Cc1cc(N/N=C/c2ccc(O)cc2O)c2ccccc2n1	-4	2	0	-3	-2
O=c1oc2ccc(Cl)cc2nc1/C=C(\O)c1cccs1	1	-1	12*	0	29	PP5 conf=-4;PP1 counter 3x=-3
CC(C)CC(NC(=O)C(NC(=O)C(Cc1ccc(OCc2ccccc2)cc1)NC(=O)OC(C)(C)C)C(C)C)C(N)=O (stereo not given)	3	1	2	-1	138*
O=C(/C=C/c1cccc(Cl)c1)Nc1ncccn1	-1	2	1	-6	-30
Cc1ccc(S(=O)(=O)NC(=O)c2ccc(Br)o2)cc1	1	6	-1	-2	6
SMILES	PP1 inh	SKKanGAS inh	PP5 primary	Beta cell apopt	CSC inhib	others
COc1ccccc1CN1CCc2c([nH]c3ccccc23)C1	-1	-7	3	-1	9
COc1cc2c(-c3ccc(O)cc3)nc3c(c(C)nn3-c3ccccc3)c2cc1OC	-6	/	2	53	88*
CCOC(=O)NC(NC(=S)Nc1ccccc1[N+](=O)[O-])C(Cl)(Cl)Cl (stereo not given)	-5	-1	11*	1	-18	PP5 conf=-6;PP1 counter 3x=-4
CCCCN(CC)c1nc(N)c(C#N)c(CC#N)c1C#N	4	18	3	-4	-12
CC(C)=CC(=O)N1CCCc2ccccc21	7	-7	9.7*	-4	-7	PP5 conf=-4;PP1 counter 3x=-6
COCCCNC(=S)N/N=C/c1ccc(O)cc1O	-6	0	1	6	-9
O=C(Nc1ccc(Nc2ccccc2)cc1)c1cccc(F)c1	-1	1	9.8*	7	75*	PP5 conf=3;PP1 counter 3x=2
O=C(Nc1ccc(Cn2cccn2)cc1)c1ccc(COc2ccc(Br)cc2)cc1	4	1	-1	-1	3
Cc1cc(OCC(=O)c2ccc(Br)cc2)ccc1N1C(=O)CCC1=O	-2	3	13*	-4	3	PP5 conf=-6;PP1 counter 3x=-3
C=CCc1ccc(O)c(-c2cc(CC=C)ccc2O)c1	6	17	11*	/	-10	PP5 conf=3;PP1 counter 3x=6
CCCN(CCC)CCNC(=O)c1cc2c(-c3ccc(Cl)cc3)nn(C)c2s1	8	0	-2	53	102*
COc1ccc(Nc2nc(CN3CCOCC3)nc3sc4c(c23)CCC(C)C4)cc1OC (stereo not given)	-2	4	-2	1	7
CC12CS(=O)(=O)CC1SC(=S)N2Cc1ccccc1 (stereo not given)	-4	-2	0	0	3
CCCc1[nH]c2ccc(C#N)cc2c1CCC	2	39	13*	-4	82*	PP5 conf=7;PP1 counter 3x=6
CC(C)CC1Nc2ncnc(N3CCCCC3)c2N(Cc2ccc(Br)cc2)C1=O (stereo not given)	8	38	2	-2	30
CC1CCN(c2cc(C#N)c(C#N)cc2[N+](=O)[O-])CC1	-3	10	1	0	59
CC(=O)N1N=C(c2ccc(Cl)cc2)CC1c1ccc([N+](=O)[O-])cc1 (stereo not given)	0	4	2	0	-15
O=c1c(Cc2ccc(F)cc2)c(O)ccn1CCCN1CCOCC1	2	5	-2	-5	-3
CSc1ccccc1OCc1cc(C(=O)N2CCNC(=O)C2)no1	0	36	1	/	0
Cc1cccc(NC(=O)c2nc[nH]c2C(=O)N[C@@H](C)C(=O)OCc2ccccc2)c1	7	39	6	-2	-8
COc1ccc(S(=O)(=O)N(C)C)cc1NS(=O)(=O)c1ccc(F)c(F)c1F	-3	2	0	-7	-7
Cc1cc(=O)n2[nH]c(=O)c(N=Nc3ccccc3)c2[nH]1	2	3	2	5	5

Bioassay records (PubChem BioAssay)
